hcGAS inh: human cGAS inhibition | recombinant h-cGAS, ATP depletion, Kinase-Glo luminescence | 290,000 compounds, 0.081% hits | Q8N884 | inhibition, % at 12.5 µM | AID 1259398;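 note: 0% = vehicle reaction and 100% = reaction without DNA for no activity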
NPYLR7 agonist: activates Aedes aegypti NPYLR7 receptor. HEK293T NPYLR7/Galpha15, GCaMP6s calcium fluorescence. AID 1259423. activation, % at 10 µM. 270,000 compounds, 0.15% hits; in the data active = activation above about 40%;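 note: 0% = vehicle and 100% = reference agonist at the receptor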
mcGAS inh: blocks mouse cGAS activity; Q8C6L5; recombinant cGAS, Kinase-Glo ATP depletion luminescence; inhibition, % at 12.5 µM; 160,000 compounds, 0.15% hits; AID 1259399;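 note: 0% = negative control wells and 100% = reference inhibitor with no enzyme activity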
Target sequence (Q8C6L5 whole entry, looked up): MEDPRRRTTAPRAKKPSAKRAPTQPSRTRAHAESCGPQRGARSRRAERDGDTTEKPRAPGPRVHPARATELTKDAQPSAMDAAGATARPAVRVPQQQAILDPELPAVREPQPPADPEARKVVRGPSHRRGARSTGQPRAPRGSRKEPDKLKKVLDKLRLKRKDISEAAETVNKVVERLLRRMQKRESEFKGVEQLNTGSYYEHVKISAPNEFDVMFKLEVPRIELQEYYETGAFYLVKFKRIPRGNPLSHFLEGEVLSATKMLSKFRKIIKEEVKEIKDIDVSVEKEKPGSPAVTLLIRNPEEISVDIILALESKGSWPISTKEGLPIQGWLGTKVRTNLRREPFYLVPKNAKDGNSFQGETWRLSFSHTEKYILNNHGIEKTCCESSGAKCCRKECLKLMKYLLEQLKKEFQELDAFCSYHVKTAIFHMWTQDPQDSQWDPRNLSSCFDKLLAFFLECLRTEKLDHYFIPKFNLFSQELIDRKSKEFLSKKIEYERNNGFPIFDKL
Active calls of the source: *; . = no result given; + = active, no number; ! = a repeat was not active. Shown are actives, neighbours in structure and some others; about 0.24% of the full set was active somewhere. Cut-off read from the data, not from the text of the source, unless noted: active = inhibition above about 40%; inactive = the rest.

SMILES	hcGAS inh	NPYLR7 agonist	mcGAS inh
O=C1NC(=S)S/C1=C\c1ccc(-c2ccccc2C(=O)O)o1	65.6*	14.9	82.7*
COc1ccc(-c2cnc3ncnn3c2N2CCCN(S(=O)(=O)c3ccc(OC(F)(F)F)cc3)CC2)cc1	0.0	.	2.4
O=C(NCC1CCOCC1)c1cnc(N2CCN(Cc3ccccc3)C2=O)o1	-8.7	0.3	.
CCOC(=O)C=C(C)Nn1c(C)cc(C)c(C#N)c1=O	-5.5	0.4	.
CCN(Cc1csc(COc2cccc(C)c2C)n1)C(=O)c1ccccc1F	-2.6	24.7	88.2*
Cc1nn2c(=O)[nH]c(SCc3cccnc3)nc2c1-c1ccccc1	13.8	6.7	-3.3
O=C1/C(=C/N2CCC3(CC2)OCCO3)Oc2cc(O)ccc21	-7.3	-5.9	-11.9
O=c1[nH]c2n[nH]c(=S)n2c2c1CCCC2	50.9*	-2.3	.
N#CC(=Cc1ccc(Cl)cc1Cl)C(N)=S	-5.7	7.1	66.8*
Cc1c(Cc2ccccc2)c(=O)n2c([nH]c3ccccc32)c1C#N	-2.3	4.3	.
Cc1cccc(NC(=O)C2(c3ccc(Cl)cc3)CCCC2)n1	-7.8	-7.0	.
Cc1ccc(N2CC(C(=O)N3CCN(c4ncnc5c4nnn5C)CC3)CC2=O)cc1C (stereo not drawn)	-0.7	0.9	.
CCOC(=O)c1c(NC(=O)c2ccc(OC)cc2)sc(C(=O)Nc2ccccc2C)c1C	-0.1	-14.2	2.0
COc1cc(C=C2C(=O)N(C)C(=O)N(C)C2=O)cc([N+](=O)[O-])c1O	11.4	-19.5	45.7*
CC(C)N(CCC(N)=O)Cc1cc2ccccc2o1	0.2	1.1	-7.0
CC(=O)c1cccc(NS(=O)(=O)c2cc(C(=O)Nc3ccccc3C)ccc2C)c1	-3.2	19.2	-3.6
N#Cc1c(SCc2ccccc2C(F)(F)F)sc2c(=O)[nH]c(=O)[nH]c12	8.0	-2.7	7.3
COc1ccc(OC)c(CCNc2nc3cnc(-c4cccc5ccccc45)cc3n2C)c1	-5.6	59.2*	-7.3
N#CC(C#N)=C1C=C2C=C(N3CCN(Cc4ccccc4)CC3)CCC2CC1 (stereo not drawn)	-4.9	47.1*	.
N#Cc1cccc(C(=O)N2CCN(C(c3ccccc3)c3ccccc3)CC2)c1	-9.7	17.9	-5.9
COCCOc1ccc(NC(=O)N(C)C(C)C2(C)CC2)cn1 (stereo not drawn)	-6.7	134.0*	-15.4
O=C(O)c1cc2c(ccc3ccccc32)oc1=O	16.5	-6.4	41.8*
CCOC(=O)N1CCN(/C=C(\C#N)c2nc3ccccc3s2)CC1	1.3	-9.5	-1.1
Cc1cccc(NS(=O)(=O)c2c(C)nn(C)c2Cl)c1C(=O)O	-7.9	0.3	.
O=C1C=CC(=NC(=NS(=O)(=O)c2ccccc2)c2ccccc2)C=C1Cl	-3.8	-2.2	-3.2
SMILES	hcGAS inh	NPYLR7 agonist	mcGAS inh
CN(C)c1ccc(CNC(=O)N2CCCC(NC(=O)OC(C)(C)C)C2)cn1 (stereo not drawn)	-5.1	11.1	-16.3
Cc1cc(O)c(CN2CCN(CCO)CC2)c2c1C(=O)/C(=C/c1ccc(F)cc1)O2	-6.6	14.7	-7.4
Cn1c(=O)[nH]c2nnc(-c3cccnc3)nc2c1=O	41.0*	-5.5	57.9*
Cc1csc(-c2ccc(NC(=O)c3ccn(C)c(=O)c3)cc2)n1	-1.1	8.9	.
CC(=O)Nc1ccc(NC(=O)CSc2nc3c(-c4ccccc4)c(C)nn3c(=O)[nH]2)cc1	28.8	8.3	-4.1
O=C1CNc2c(c(=O)oc3ccccc23)N1	52.2*	2.1	.
CCOc1ccc2nc(Nc3nc(C)c(C)c(C)n3)nc(C)c2c1	-3.6	9.7	-5.4
NC(=O)NCC(=O)N1CCC2(CCCN(CCCc3ccccc3)C2=O)C1 (stereo not drawn)	-2.4	1.8	-26.8
O=C(NCCN1CCCCC1)c1ccc(CSc2nc(Cl)cc(N3CCCC3)n2)cc1	-5.6	4.9	-4.1
Cn1c(C(C#N)=Cc2c(F)c(F)c(F)c(F)c2F)nc2ccccc21	0.4	141.8*	.
O=C1NC(=S)SC1=Cc1cc(O)c(O)c(Cl)c1	39.4	99.1*	.
CC1(C)C(NC(=O)c2ccc(-n3cccn3)cc2)C2CCCOC21 (stereo not drawn)	-10.2	7.8	-15.7
CS(=O)(=O)c1cccc(NC(=O)c2ccc(COc3ccccc3)o2)c1	-2.9	5.5	-8.9
O=C(NCc1ccco1)NN=C1c2ccccc2-c2ccccc21	-4.7	3.4	-7.9

Screening results deposited in PubChem BioAssay by Fisher Drug Discovery Resource Center.
